hcDAF12 agonist – activates DAF-12 receptor from parasite H. contortus. HEK293 hcDAF-12 lit1-tk-luc reporter, luminescence; 0% DMSO, 100% Δ7-dafachronic acid. activation, % at 6.8 µM. actives 1.4% (n = 370,000);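 active means activation above the mean of all tested compounds plus 3 SD, cut at about 5.5% in these data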
DAX1 inh-1 – NR0B1 (DAX1) inhibition | P51843 | HEK293 Gal4-DAX1 luciferase reporter, luminescence | inhibition, % at 6.75 µM | actives 0.99% (n = 340,000);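 active means inhibition above the mean over all tested compounds plus 3 SD, cut at about 4.2% in these data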;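 further: inhibition shows as a rise in luminescence from relieved DAX1 repression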
Target sequence (P51843 207-470 limits assumed): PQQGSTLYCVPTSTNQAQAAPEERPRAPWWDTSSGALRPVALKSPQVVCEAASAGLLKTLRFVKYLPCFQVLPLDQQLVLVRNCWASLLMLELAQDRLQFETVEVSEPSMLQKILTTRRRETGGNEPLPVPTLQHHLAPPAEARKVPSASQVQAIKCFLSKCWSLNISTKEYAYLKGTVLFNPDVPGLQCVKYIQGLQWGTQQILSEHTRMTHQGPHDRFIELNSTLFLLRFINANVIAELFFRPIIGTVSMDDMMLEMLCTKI
SMARCA2 act – activators of SMARCA2 function. MG213 cells, MMTV-luciferase reporter, dexamethasone, overnight. activation, % at 9.1 µM. actives 1% (n = 370,000). AID 652017; in the data active means activation above about 7.8%
hgDAF-12 ag – agonists of H. glycines DAF-12 nuclear receptor; HEK293 GAL4-hgDAF12 UAS-luciferase reporter, agonist luminescence; normalized to butyrate control; activation, % at 6.8 µM; actives 1.8% (n = 370,000);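 active means activation above a cutoff set at the mean of all screened compounds plus 3 SD, cut at about 10% in these data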
ssDAF12 agonist – activators of S. stercoralis DAF-12 nuclear receptor. HEK293 ssDAF-12/GRIP1 lit1-tk-luc reporter, luminescence; % of 3 µM dafachronic acid response. activation, % at 6.8 µM. actives 1% (n = 370,000);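 active means activation above the mean over all tested compounds plus 3 SD, cut at about 0.9% in these data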
DAX1 inh-2 – inhibitors of DAX1 repression of SF-1 activated StAR promoter; inhibition, % at 6.8 µM; actives 1.1% (n = 370,000); AID 652010; HEK293T StAR-luciferase reporter, SF-1/DAX-1 repression relief;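 active means inhibition above the mean over all tested compounds plus 3 SD, cut at about 3.6% in these data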;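 further: higher inhibition means more luminescence from relief of DAX-1 repression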
SMARCA2 conf – SMARCA2 activation, confirmation screen; shares compounds with SMARCA2 act; MG213 cells, MMTV-luciferase with dexamethasone, luminescence, overnight; MG213 cells expressing E1A, Rb sequestered; DMSO wells 0%, reference activator 100%; activation, % at 9.1 µM; actives 30% (n = 3,500); AID 652260;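 active means activation above its plate's cutoff, the mean activation of tested wells plus 3 SD, cut at about 7.9% in these data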
VP16 Luc act – counter-screen for SMARCA2 activators: GAL4-VP16 luciferase reporter activation; shares compounds with SMARCA2 act; HEK293 GAL4-VP16 pG5luc reporter, luciferase luminescence; scaled: DMSO wells 0%, SAHA wells 100%; activation, % at 9.1 µM; actives 41% (n = 3,500); AID 686939;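 active means activation above the solvent-only control well mean plus 3 SD, averaged across control plates, cut at about 5.2% in these data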
Each line names hits and unclear results; the compound was inactive in the other large screens (follow-up assays come after a bar, where shown). An excerpt weighted towards active compounds, which were near 4.8% of everything screened.

CCc1nnc(NC(=O)C2CCCN2C(=O)Nc2ccccc2OC)s1 (configuration not stated)	SMARCA2 act 8.8 | SMARCA2 conf inactive | VP16 Luc act inactive
CCC(OCC(O)CN1CCN(CCN2C(=O)c3cccc4cccc(c34)C2=O)CC1)c1ccccc1 (configuration not stated)	SMARCA2 act 9.4 | SMARCA2 conf inactive | VP16 Luc act inactive
CCC(C)(C(=O)NC1CCCCC1)N(Cc1ccco1)C(=O)CC1NC(=O)NC1=O (configuration not stated)	SMARCA2 act 8.4 | SMARCA2 conf inactive | VP16 Luc act inactive
CC(C)c1ccc(NC2CCCN(C(=O)c3cccnc3)C2)cc1 (configuration not stated)	none
O=C(CN1C(=O)S/C(=C/c2cccs2)C1=O)N1CCCC1	none
O=C(C[C@H]1C[C@H](C(=O)N2CCOCC2)[C@@]2(CCC3CCCC3)c3[nH]c4ccc(Cl)cc4c3CCN2C1=O)NCCN1CCOCC1	none
O=C(c1ccc2c(c1)N(Cc1ccccc1)CCS2)N1CCCCC1	none
CCOc1ccc2nc(/N=C/c3c(C)[nH]n(-c4ccc(C)cc4)c3=O)sc2c1	SMARCA2 act 10.7 | SMARCA2 conf inactive | VP16 Luc act 6.5
O=C(CCC(=O)c1cccs1)NC(c1ccccc1)c1ccccc1	SMARCA2 act 9.0 | SMARCA2 conf inactive | VP16 Luc act inactive
CCN(CC)c1ccc(NC(=O)COC(=O)CCC(=O)c2cccs2)cc1	none
N#CC1(NC(=O)COC(=O)/C=C/c2ccc3ccccc3n2)CCCCC1	SMARCA2 act 9.4 | SMARCA2 conf 8.3 | VP16 Luc act inactive
COc1cc(N2CCCC2)c(OC)cc1/C=C(/C#N)c1ccc(F)cc1	none
CN1CCN(C(=O)c2cccc(-c3cnc4cnc(-c5ccccc5Oc5ccccc5)cn34)c2)CC1	SMARCA2 act 9.5 (no result: DAX1 inh-1) | SMARCA2 conf inactive | VP16 Luc act inactive
COCCCNC(=S)Nc1cc(C)c(C)cc1C	SMARCA2 act 8.6 | SMARCA2 conf inactive | VP16 Luc act inactive
Cc1ccc(Cl)c2c1NC(=O)C2(O)CC(=O)c1ccc(Br)cc1 (configuration not stated)	none
CN(Cc1ccccc1)C(=O)c1cc(-c2ccc(Br)cc2)on1	SMARCA2 act 8.1 | SMARCA2 conf inactive | VP16 Luc act 5.3
COc1ccc(N=Cc2nc(-c3ccco3)oc2O)cc1	SMARCA2 act 8.8 | SMARCA2 conf 9.9 | VP16 Luc act inactive
CCc1ccc(OC(=O)Nc2ccccc2)cc1	hcDAF12 agonist 6.2, SMARCA2 act 10, hgDAF-12 ag 11 | SMARCA2 conf 9.2 | VP16 Luc act 12
N#Cc1c(N)nc2c(c1N)CC(CCl)O2 (configuration not stated)	SMARCA2 act 9.7 | SMARCA2 conf inactive | VP16 Luc act inactive
O=C(COc1ccccc1F)NNC(=O)c1ccc2c(=O)n3c(nc2c1)CCC3	none
O=C(c1cc2cc(Br)ccc2[nH]1)N1CCc2ccccc21	none
CN(C)c1ccc(-c2ccc3c(=O)c4ccccc4n(C)c3c2)cn1	SMARCA2 act 8.5 | SMARCA2 conf 9.8 | VP16 Luc act 11
COC(=O)c1sc2nc(-c3ccco3)ccc2c1N	SMARCA2 act 8.0, hgDAF-12 ag 11 | SMARCA2 conf 14 | VP16 Luc act 6.5
CC(C)(C)NC(=O)COc1ccc(CNCCc2ccccc2)cc1	none
O=C(NC(=O)c1ccccc1)OCC1CCCN2CCCCC12 (configuration not stated)	none
CC(C)(NC(=O)NC(CO)c1ccccc1)c1cccc(C(C)(C)NC(=O)NC(CO)c2ccccc2)c1 (configuration not stated)	none
COc1cccc(NS(=O)(=O)NC(=O)c2c[nH]c3ccccc23)c1	none
COc1ccc(Nc2cc(Nc3ccccc3)ncn2)cc1	hcDAF12 agonist 6.0, SMARCA2 act 14 | SMARCA2 conf inactive | VP16 Luc act 11
